Laboratory results: PubChem BioAssay AID602364 (National Center for Advancing Translational Sciences (NCATS), 2012)
Records with an inconclusive call do not appear. Activity calls are given as the source filed them. Calls come from the whole dose curve; as a rule, active = well fitted inhibition curve with a large enough effect; inconclusive = small, poorly fitted or top-dose-only effect; inactive = flat fitted curve, though single readings scatter.

Target: Luciferin 4-monooxygenase (Photinus pyralis) (UniProt P08659)
Experiment: FLuc inhibitory activity for the follow-up compounds in a biochemical assay with 1mM ATP
Details: purified P. pyralis luciferase, luminescence; series mostly up to 57.5 µM
Outline: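 qHTS, 12 concentrations from ~60uM down to 0.3nM, against 10nM firefly luciferase; substrates at 1mM ATP and 10uM D-luciferin, in 50mM Tris acetate pH 7.5, 10mM Mg acetate; light output imaged.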

Luciferin 4-monooxygenase (Photinus pyralis), sequence (P08659 whole entry, looked up): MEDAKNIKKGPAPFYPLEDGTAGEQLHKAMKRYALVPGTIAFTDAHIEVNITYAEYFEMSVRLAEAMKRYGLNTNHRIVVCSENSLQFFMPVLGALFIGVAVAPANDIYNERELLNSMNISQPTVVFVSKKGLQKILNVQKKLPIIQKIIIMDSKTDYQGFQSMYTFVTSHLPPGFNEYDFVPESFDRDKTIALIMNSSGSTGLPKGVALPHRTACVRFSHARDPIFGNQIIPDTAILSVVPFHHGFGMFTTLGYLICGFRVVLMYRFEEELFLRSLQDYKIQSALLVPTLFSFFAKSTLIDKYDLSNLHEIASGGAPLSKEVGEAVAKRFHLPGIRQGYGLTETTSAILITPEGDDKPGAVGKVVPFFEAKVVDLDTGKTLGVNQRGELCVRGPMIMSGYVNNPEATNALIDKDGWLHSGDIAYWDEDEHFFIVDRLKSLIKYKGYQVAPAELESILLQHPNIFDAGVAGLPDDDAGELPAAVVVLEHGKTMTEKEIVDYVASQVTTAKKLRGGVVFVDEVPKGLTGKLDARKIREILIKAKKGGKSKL

Potency, inactive:
COc1ccc2nc(NC(=O)C3CCN(S(=O)(=O)c4cccnc4)CC3)sc2c1
O=C(Nc1ccccc1C(=O)O)c1cccc(S(=O)(=O)Nc2ccc(Br)cc2)c1
O=C(Nc1c(Cl)cc(Cl)cc1-c1nc2ccccc2s1)c1ccc(Br)o1
